Measured values as given in PubChem BioAssay (NCI).
This is part of a sample that, as a whole, favours compounds with a hit. Of some 83,000 tested, about 20% had one in any assay.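 96-well plates, one dose, 48 hours. Percent growth reported; active if below 10.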 Values without a mark were called inactive. Calls of active or inactive are those of the source.

System: OVCAR-8 ovarian
Assay: NCI-60 one-dose screen, 48 h (100 = growth as untreated, 0 = no growth, -100 = all killed)
Details: 10 µM unless noted

Structure (SMILES)	growth
COc1ccc(/C=N/NC(=O)Cn2c(-c3ccc(S(C)(=O)=O)cc3)nc3ccccc32)cc1	111%
CN(C)CCCn1c2c(c3ccncc3c1=O)C(=O)c1ccccc1-2	0.796% (active)
OC1(c2ccccc2)c2ccccc2N(c2ccccc2)c2ccc(Cl)cc21 (configuration not stated)	-45% (active)
CC1(/C=C/c2ccc(-c3ccccc3)cc2)CCn2cnc3ncnc(c32)N1O (configuration not stated)	25.7%
C=C1C(=O)O[C@H]2[C@H]1CC/C(COC(=O)/C=C\C(=O)NCc1ccc(Cn3c(=O)sn(CCCCl)c3=O)cc1)=C\CC[C@@]1(C)O[C@@H]21	79.9%
C#Cc1cccc(NC(=O)C2CCCCN2C(=O)CCl)c1 (configuration not stated)	2.11% [8.25 µM] (active)
O=C1CCCC1[n+]1ccccc1 (configuration not stated)	85.8%
N#C/C(=C\c1ccc(-c2cccc(Cl)c2)o1)C(=O)Nc1ncc(Cc2ccc(Cl)cc2)s1	40.4%
O=S(O)c1cc(Cl)cc(Cl)c1OCc1ccccc1	97.6%
O=C(C1=Cc2cc3ccccc3n2Cc2cnnn21)c1ccc(F)cc1	99.4%
CC(C)Cc1nc(Nc2ccccc2)[nH]c(=O)c1C#N	64.4%
C[N+]1=C(/C=C/c2ccccc2Cl)C(C)(C)c2ccccc21	90.8%
CSc1ccc(N2C(=N)C(=S)N(c3ccc(C)cc3)C2=O)cc1	96.1%
CC[C@H](Nc1nc(N)nc(C)c1C#N)c1nc2cccc(CN(C)c3ncc(C(=O)NO)cn3)c2c(=O)n1-c1ccccc1	4.22% (active)
CC(C)CCC[C@@H](C)[C@H]1CC[C@H]2[C@@H]3CC=C4c5sc(Nc6cc(C(F)(F)F)cc(C(F)(F)F)c6)nc5CC[C@]4(C)[C@H]3CC[C@]12C	89.2%
N#CC1=C(N)Oc2c(sc3c(F)cccc23)C1c1ccc([N+](=O)[O-])cc1 (configuration not stated)	-21.6% (active)
c1ccc(-c2c(-c3ccccc3)[n+](Cc3ccc4ccccc4c3)cn2Cc2ccc3ccccc3c2)cc1	-87.4% (active)
O=C(CSc1nnnn1-c1ccccc1)Nc1ccc(Oc2ccccc2)cc1	97.3%
Cc1ccc2c(c1)nc(C)n2-c1ncnc2c1CC(C)c1cc(O)ccc1N2C (configuration not stated)	40.6%

Structure (SMILES)	growth
Fc1ccc2[nH]cc(-c3nc(-c4c[nH]c5c(Cl)nccc45)cs3)c2c1	52%
COc1ccc(Oc2ccc(/C=C/C(=O)c3ccc(OC)c(OC)c3)cc2)cc1	73.8%
CCCCC#Cc1c(I)n(C2OC(CO[Si](C)(C)C(C)(C)C)C3OC(C)(C)OC32)c(=O)n(C(=O)c2ccccc2)c1=O (configuration not stated)	48.8%
O=C(N/N=C/c1ccc(Cl)cc1)c1ccc(NC(=O)c2ccccn2)cc1	46.1%
COc1cc(-c2cc(-c3ccc(Nc4nc(Nc5ccc(Cl)cc5)nc(Nc5ccc(Cl)cc5)n4)cc3)no2)cc(OC)c1OC	76.4%
NCCCNc1nc2ccccc2c2c(=O)c3cc(Cl)ccc3sc12	-48.4% (active)
Cc1ccc(OCCOCCOCCOCCOCCOc2ccc(C)n(O)c2=S)c(=S)n1O	14.1%
CC1(C)CC(=O)C2=C(C1)C(c1ccc(Cl)cc1)n1ncc(C#N)c1N2 (configuration not stated)	97%
CN(C)/C(N)=N/N=C(\c1ccccc1)c1ccccn1	103%
c1ccc(Nc2nc3c(s2)CCc2c[nH]cc2-3)nc1	90.7%
COc1cc2c(cc1OCCCN1CCN(C(=S)SCCC(C#N)(c3ccccc3)c3ccccc3)CC1)N=C[C@@H]1CCCN1C2=O	-0.777% (active)
O=C(NCCCCCCNC(=O)OCc1ccc2c(Cl)cc(Cl)c(O)c2n1)OCc1ccc2c(Cl)cc(Cl)c(O)c2n1	-32.6% (active)
O=C(/C=C/c1ccccc1)N(C1CCCCC1)C1CCCCC1	95%
C=CCn1cc(-c2nc3ccccc3s2)c2cc(-c3ccc4c5c(cccc35)C(=O)N(CCO)C4=O)ccc21	91.2%
COc1cc(/C=C/C(=O)c2cccc(-n3cc(-c4ccc(Cl)cc4)[nH]c3=O)c2)ccc1O	46.5%
O=C1Nc2ccc(Cl)cc2/C1=C/c1ccc[nH]1	102%
Cn1c2ccccc2c2c3c(c4c5cc(Br)ccc5n(C)c4c21)C(=O)N(O)C3=O	24.8%
O=S(=O)(NCCNc1nccc(-c2c(-c3ccc(F)c(O)c3)nc3sccn23)n1)c1ccc(Cl)cc1	22.3%
